Structures can show the parent of a compound that is named as a salt.
Columns and labels:
Conditions in all cases: compound concentration in added solution (µM; 5 µl added to 20 µl cells): 10; 18 h
A431 [1] = assay: LBPA endosome anti-LBPA integrated intensity (sum per cell), Z-score; higher = more LBPA staining
Outline: (§1)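 Per-cell integrated LBPA or filipin intensity, whole-cell or within LBPA endosomes, is expressed as Z-scores normalised in AcuityXpress. HeLa MZ or A431 cells, 3,500 per well in 20 µl, sat on 5 µl of 10 µM compound solution in duplicate 384-well imaging plates for 18 h. They were then fixed in 4% PFA, stained, imaged in four 20× fields per well and segmented using MetaXpress.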

HeLa MZ [2] = assay: as above
Outline: as §1

A431 [3] = assay: whole-cell filipin (free cholesterol) integrated intensity, Z-score; higher = more cholesterol staining
Outline: as §1

HeLa MZ [4] = assay: as above
Outline: as §1

A431 [5] = assay: filipin (cholesterol) integrated intensity within LBPA endosomes, Z-score; higher = more cholesterol in LBPA endosomes
Outline: as §1

HeLa MZ [6] = assay: as above
Outline: as §1

| SMILES | LBPA endosome anti-LBPA integrated intensity (z-score) (A431 [1]) | LBPA endosome anti-LBPA integrated intensity (z-score) (HeLa MZ [2]) | whole-cell filipin (z-score) (A431 [3]) | whole-cell filipin (z-score) (HeLa MZ [4]) | filipin (z-score) (A431 [5]) | filipin (z-score) (HeLa MZ [6]) |
| --- | --- | --- | --- | --- | --- | --- |
| CCC1(C)CC(=O)NC1=O (stereo not drawn) [Ethosuximide] | -0.426 | -0.83 | -0.448 | -0.207 | -0.393 | -0.464 |
| Nc1ccc(S(=O)(=O)Nc2ccnn2-c2ccccc2)cc1 [Sulfaphenazole] | -0.541 | -1.02 | -0.89 | -1.05 | -0.533 | -0.671 |
| O=C(O)CNC(=O)C(CS)Cc1ccccc1 (stereo not drawn) [Thiorphan] | -0.785 | -1.92 | -0.897 | -0.571 | -0.691 | -0.682 |
| CC(CNC1CCCCC1)OC(=O)c1ccccc1 (stereo not drawn) [Hexylcaine hydrochloride] | -0.125 | -0.0338 | -0.478 | -0.747 | -0.345 | -0.436 |
| O=C(NCCO[N+](=O)[O-])c1cccnc1 [Nicorandil] | -0.51 | -0.536 | -0.699 | -0.868 | -0.497 | -0.545 |
| C[C@]12CCC(=O)C=C1C=C[C@@H]1[C@@H]2CC[C@@]2(C)[C@H]1CC[C@@]21CCC(=O)O1 [Canrenone] | -0.209 | 1.1 | 0.452 | 1.37 | -0.0815 | 0.168 |
| Cc1onc(-c2ccccc2)c1C(=O)N[C@@H]1C(=O)N2[C@@H]1SC(C)(C)[C@@H]2C(=O)O [Oxacillin sodium] | -0.391 | 0.32 | -0.277 | -0.0335 | -0.382 | -0.445 |
| O=C(COc1ccc(Cl)cc1)N1CCN(Cc2ccc3c(c2)OCO3)CC1 [Fipexide hydrochloride] | -0.365 | 0.298 | -0.792 | -0.7 | -0.47 | -0.495 |
| COc1cc(C(=O)NS(=O)(=O)c2ccccc2C)ccc1Cc1cn(C)c2ccc(NC(=O)OC3CCCC3)cc12 [Zafirlukast] | -0.518 | -0.847 | -0.458 | -0.494 | -0.486 | -0.569 |
| CN1CCN(CC(=O)N2c3ccccc3C(=O)Nc3cccnc32)CC1 [Pirenzepine dihydrochloride] | -0.619 | -0.294 | -1.05 | -0.725 | -0.555 | -0.529 |
| Cc1ccc(S(=O)(=O)NC(=O)NN2CCCCCC2)cc1 [Tolazamide] | -0.639 | -1.11 | -0.852 | -0.547 | -0.571 | -0.672 |
| NC(=O)N1c2ccccc2CC(=O)c2ccccc21 [Oxcarbazepine] | -0.669 | -1.06 | -0.767 | -1.13 | -0.582 | -0.729 |
| CCc1ccc(CCOc2ccc(CC3SC(=O)NC3=O)cc2)nc1 (stereo not drawn) [Pioglitazone] | -0.492 | -0.449 | -0.697 | -0.748 | -0.5 | -0.629 |
| CCCN(CCC)CCc1cccc2c1CC(=O)N2 [Ropinirole HCl] | -0.0677 | 0.764 | -0.368 | 0.26 | -0.342 | 0.248 |
| C[C@H](CCC(=O)O)[C@H]1CC[C@H]2[C@@H]3CC[C@@H]4C[C@H](O)CC[C@]4(C)[C@H]3CC[C@]12C [Lithocholic acid] | -0.507 | -0.5 | -0.232 | 0.929 | -0.446 | -0.289 |
| C[C@H](CCC(=O)O)[C@H]1CC[C@H]2[C@@H]3[C@H](O)C[C@@H]4C[C@H](O)CC[C@]4(C)[C@H]3CC[C@]12C [Chenodiol] | -0.496 | -1.46 | -0.897 | -0.999 | -0.575 | -0.773 |
| O=C(O[C@@H]1C[C@@H]2C[C@H]3C[C@H](C1)N2CC3=O)c1c[nH]c2ccccc12 [Dolasetron mesilate] | -0.534 | -0.27 | -0.669 | 0.0841 | -0.498 | -0.224 |
| COc1ccc(-c2cc(=S)ss2)cc1 [Anethole-trithione] | -0.536 | -0.179 | -0.0973 | 0.207 | -0.447 | -0.257 |
| CC(=O)OCC(=O)[C@@]12OC(C)(C)O[C@@H]1C[C@H]1[C@@H]3C[C@H](F)C4=CC(=O)C=C[C@]4(C)[C@@]3(F)[C@@H](O)C[C@@]12C [Fluocinonide] | -0.115 | -0.842 | -0.144 | -0.284 | -0.311 | -0.49 |
| CCC(=O)O[C@@H](O[P@](=O)(CCCCc1ccccc1)CC(=O)N1C[C@H](C2CCCCC2)C[C@H]1C(=O)O)C(C)C [Fosinopril] | -0.177 | -0.153 | -0.025 | 0.0232 | -0.364 | -0.383 |
| Nc1nc(=O)[nH]cc1F [Flucytosine] | -0.468 | -0.721 | -0.313 | -0.0984 | -0.463 | -0.623 |
| O=C(O)Cc1ccccc1Nc1c(Cl)cccc1Cl [Diclofenac sodium] | -0.542 | -0.789 | -0.65 | -0.702 | -0.505 | -0.603 |
| CC(=O)N[C@@H](CS)C(=O)O [Acetylcysteine] | -0.477 | -0.307 | -0.0556 | -0.751 | -0.4 | -0.456 |
| C=C1/C(=C\C=C2/CCC[C@]3(C)[C@@H]([C@H](C)CCCC(C)C)CC[C@@H]23)C[C@@H](O)C[C@@H]1O [Alfacalcidol] | 0.0439 | -0.204 | -0.362 | -0.701 | -0.145 | -0.743 |

| SMILES | LBPA endosome anti-LBPA integrated intensity (z-score) (A431 [1]) | LBPA endosome anti-LBPA integrated intensity (z-score) (HeLa MZ [2]) | whole-cell filipin (z-score) (A431 [3]) | whole-cell filipin (z-score) (HeLa MZ [4]) | filipin (z-score) (A431 [5]) | filipin (z-score) (HeLa MZ [6]) |
| --- | --- | --- | --- | --- | --- | --- |
| COCCOC(=O)C1=C(C)NC(C)=C(C(=O)OC/C=C/c2ccccc2)C1c1cccc([N+](=O)[O-])c1 (stereo not drawn) [Cilnidipine] | 0.601 | 0.589 | 1.38 | -0.377 | 0.591 | 0.579 |
| CN(C)CCOC(c1ccc(Cl)cc1)c1ccccn1 (stereo not drawn) [Carbinoxamine maleate salt] | -0.697 | -0.856 | -0.5 | -0.502 | -0.442 | -0.169 |
| COc1cc(NS(=O)(=O)c2ccc(N)cc2)ncn1 [Sulfamonomethoxine] | -0.448 | 0.107 | -0.452 | 0.0403 | -0.378 | -0.344 |
| CN1CCC(=C2c3ccccc3CCc3sccc32)CC1 [Pizotifen malate] | 2.92 | 2.11 | 2.58 | -0.0276 | 2.82 | 1.53 |
| COc1ccc(CN(CCN(C)C)c2ccccn2)cc1 [Pyrilamine maleate] | -0.379 | 0.813 | -0.723 | -0.374 | -0.426 | 0.0714 |
| C[n+]1ccccc1/C=N/O [Pralidoxime chloride] | -0.559 | -0.678 | -0.432 | -0.212 | -0.503 | -0.574 |
| c1ccc(CN(CC2=NCCN2)c2ccccc2)cc1 [Antazoline hydrochloride] | -0.107 | 0.686 | -0.0849 | 0.249 | -0.0343 | 0.301 |
| Cc1c(N)c(=O)n(-c2ccccc2)n1C [Ampyrone] | -0.478 | -0.409 | -0.998 | -1.26 | -0.379 | -0.625 |
| Cn1cnc2c1c(=O)[nH]c(=O)n2C [Theobromine] | -0.566 | -1.37 | -0.361 | -0.586 | -0.492 | -0.483 |
| O=C1c2ccccc2S(=O)(=O)N1CCCCN1CCN(c2ncccn2)CC1 [Ipsapirone] | -0.419 | 0.911 | -0.664 | -0.262 | -0.426 | 0.0372 |
| Cc1cc(N)c2ccccc2[n+]1CCCCCCCCCC[n+]1c(C)cc(N)c2ccccc21 [Dequalinium dichloride] | -0.351 | 0.0986 | -0.943 | 1.23 | -0.599 | -0.485 |
| CC(C)NCC(O)c1ccc(NS(C)(=O)=O)cc1 (stereo not drawn) [Sotalol hydrochloride] | -0.295 | -0.419 | 0.181 | 0.261 | -0.181 | -0.219 |
| Nc1ccc(S(=O)(=O)c2ccc(N)cc2)cc1 [Dapsone] | -0.514 | -0.767 | -0.45 | -0.817 | -0.55 | -0.603 |
| CN[C@@H]1[C@@H](O[C@H]2O[C@H](CO)[C@@H](N)[C@H](O)[C@H]2O)OC2C[C@@H](N)[C@@H](O[C@H]3[C@H](O)[C@@H](O)[C@H](N)C[C@@H]3N)OC2[C@@H]1O (stereo partly drawn) [Apramycin] | -0.469 | -0.358 | -0.077 | -0.329 | -0.402 | -0.523 |
| Cc1ncc(C[n+]2csc(CCO)c2C)c(N)n1 [Thiamine hydrochloride] | -0.398 | -0.0332 | 0.0289 | -0.0399 | -0.382 | -0.539 |
| Nc1nc(NC2CC2)c2ncn([C@H]3C=C[C@@H](CO)C3)c2n1 [Abacavir Sulfate] | -0.557 | -0.156 | -0.517 | -0.596 | -0.478 | -0.612 |
| CN(C)CCN(Cc1ccc(Cl)cc1)c1ccccn1 [Chloropyramine hydrochloride] | 0.629 | 4.98 | 1.63 | 5.51 | 1.05 | 1.3 |
| CN1CCN2c3ncccc3Cc3ccccc3C2C1 (stereo not drawn) [Mirtazapine] | -0.296 | 0.0872 | -0.206 | 0.74 | -0.391 | 0.392 |
| CCCCC(O)c1ccccc1 (stereo not drawn) [Fenipentol] | -0.545 | -0.11 | -0.922 | -0.426 | -0.553 | -0.613 |
| COc1nc(C)nc(Cl)c1NC1=NCCN1 [Moxonidine] | -0.127 | 0.511 | -0.0575 | -0.203 | -0.176 | -0.384 |
| CCCNC(C)C(=O)Nc1c(C)csc1C(=O)OC (stereo not drawn) [Articaine hydrochloride] | -0.511 | -1.09 | -0.0579 | -0.354 | -0.492 | -0.461 |
| CO[C@@]1(NC(=O)C(C(=O)O)c2ccc(O)cc2)C(=O)N2C(C(=O)O)=C(CSc3nnnn3C)CO[C@@H]21 (stereo partly drawn) [Moxalactam disodium salt] | -0.477 | 0.127 | -0.129 | 0.413 | -0.413 | -0.25 |
| Cn1c(=O)c2c(ncn2CC(O)CO)n(C)c1=O (stereo not drawn) [Diprophylline] | -0.55 | -0.754 | -0.617 | -0.852 | -0.554 | -0.628 |
| CC(Oc1c(Cl)cccc1Cl)C1=NCCN1 (stereo not drawn) [Lofexidine] | -0.44 | 0.792 | -0.761 | -0.717 | -0.424 | -0.23 |
